# Many of the other results were omitted from the sample, so hits are more common in it than they were.
# Dicer processing – inhibitors of human Dicer processing of pre-microRNA | z-score at 25 µM | cat-ELCCA pre-miR-21 Dicer processing, chemiluminescence; active compounds read high | 6% of 47,000 active | AID 1347074 | Q9UPY3; in the data active = z-score above about 3, passing the limit was not always enough;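 also: higher signal means more uncleaved substrate so more Dicer inhibition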
# Target sequence (Q9UPY3 whole entry, looked up): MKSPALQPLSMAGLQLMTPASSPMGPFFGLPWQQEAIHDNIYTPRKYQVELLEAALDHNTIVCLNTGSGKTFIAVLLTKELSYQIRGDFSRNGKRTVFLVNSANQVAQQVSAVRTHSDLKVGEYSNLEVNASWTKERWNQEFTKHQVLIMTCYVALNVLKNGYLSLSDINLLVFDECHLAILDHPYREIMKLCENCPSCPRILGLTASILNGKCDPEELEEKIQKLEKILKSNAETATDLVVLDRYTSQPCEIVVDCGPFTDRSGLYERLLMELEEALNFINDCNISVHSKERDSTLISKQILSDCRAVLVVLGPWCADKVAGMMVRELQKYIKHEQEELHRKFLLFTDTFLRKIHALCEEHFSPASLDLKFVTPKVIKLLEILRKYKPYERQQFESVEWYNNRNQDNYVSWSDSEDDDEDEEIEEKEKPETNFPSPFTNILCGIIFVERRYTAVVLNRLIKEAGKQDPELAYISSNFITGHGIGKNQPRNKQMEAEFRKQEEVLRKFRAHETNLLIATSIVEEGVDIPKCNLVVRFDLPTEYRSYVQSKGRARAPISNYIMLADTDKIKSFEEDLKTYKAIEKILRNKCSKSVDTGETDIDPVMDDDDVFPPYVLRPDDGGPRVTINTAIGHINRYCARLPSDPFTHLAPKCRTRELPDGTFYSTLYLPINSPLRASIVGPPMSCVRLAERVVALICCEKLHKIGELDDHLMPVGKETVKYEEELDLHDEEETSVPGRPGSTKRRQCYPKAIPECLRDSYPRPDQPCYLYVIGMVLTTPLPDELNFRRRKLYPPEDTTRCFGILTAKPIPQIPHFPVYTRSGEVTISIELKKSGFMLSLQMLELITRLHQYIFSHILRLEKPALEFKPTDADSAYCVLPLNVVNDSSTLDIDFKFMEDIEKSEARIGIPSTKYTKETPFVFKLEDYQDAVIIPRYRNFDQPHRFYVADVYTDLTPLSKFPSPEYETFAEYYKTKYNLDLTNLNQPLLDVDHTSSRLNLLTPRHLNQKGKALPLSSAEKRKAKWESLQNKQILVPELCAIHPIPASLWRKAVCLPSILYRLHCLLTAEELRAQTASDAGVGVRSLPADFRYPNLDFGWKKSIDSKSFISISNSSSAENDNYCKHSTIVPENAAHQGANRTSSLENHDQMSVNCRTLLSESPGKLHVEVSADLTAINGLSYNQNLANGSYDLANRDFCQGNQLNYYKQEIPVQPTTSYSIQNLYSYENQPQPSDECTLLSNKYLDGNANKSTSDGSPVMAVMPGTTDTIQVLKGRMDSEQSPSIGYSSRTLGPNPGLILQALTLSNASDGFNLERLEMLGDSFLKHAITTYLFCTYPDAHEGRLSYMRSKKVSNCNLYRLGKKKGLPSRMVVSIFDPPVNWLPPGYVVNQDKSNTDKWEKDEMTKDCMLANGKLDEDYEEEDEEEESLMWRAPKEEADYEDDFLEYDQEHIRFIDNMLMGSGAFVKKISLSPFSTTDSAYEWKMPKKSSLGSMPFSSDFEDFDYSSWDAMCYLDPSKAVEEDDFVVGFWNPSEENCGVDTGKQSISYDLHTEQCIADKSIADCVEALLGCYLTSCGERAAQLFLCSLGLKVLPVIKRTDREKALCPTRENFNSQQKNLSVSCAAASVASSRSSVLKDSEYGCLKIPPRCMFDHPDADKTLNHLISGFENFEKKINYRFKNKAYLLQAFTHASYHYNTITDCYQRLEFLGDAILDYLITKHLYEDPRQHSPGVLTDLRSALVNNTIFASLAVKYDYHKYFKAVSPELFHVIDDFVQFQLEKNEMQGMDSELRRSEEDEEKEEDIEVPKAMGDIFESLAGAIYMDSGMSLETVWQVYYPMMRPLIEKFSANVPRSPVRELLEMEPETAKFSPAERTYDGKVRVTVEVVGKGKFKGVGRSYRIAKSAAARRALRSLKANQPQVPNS
# Numbers stand for hits; . = inactive.
SMILES,Dicer processing
CCOC(=O)C1=C(C)NC2=C(C(=O)CC(c3ccc(Cl)cc3)C2)C1c1ccc(O)c(OCC)c1 (stereo not drawn),.
CCc1ccc(C2CC(=O)Nc3nc(N)[nH]c(=O)c32)cc1 (stereo not drawn),.
CCS(=O)(=O)c1ccc(O)c(NC(=O)COCC(=O)O)c1,.
Fc1c(F)c(Oc2ccccc2)c(F)c(F)c1Oc1ccccc1,.
COc1ccc(S(=O)(=O)NCCCC(=O)O)cc1,3.1
CCO/C=C1\C(=O)N(c2ccc(C)cc2)C(=O)c2cc(OC)ccc21,.
COc1cccc(/C=C/N2CCCC2)c1[N+](=O)[O-],.
CCOc1cccc(NC(=O)c2nc(C)oc2C(F)(F)F)c1,.
COc1cc2c(cc1OC)C(C)N(S(=O)(=O)c1ccc(Cl)cc1)CC2 (stereo not drawn),.
CCSCCOC(=O)C1=C(C)NC2=C(C(=O)CCC2)C1c1cccc(F)c1 (stereo not drawn),3.1
CC1=C(C(=O)OCCOC(C)C)C(c2cccs2)C2=C(CC(c3cccs3)CC2=O)N1 (stereo not drawn),4.1
CCOC(=O)/C(C#N)=C/c1ccc(Br)cc1,.
O=C(CSc1nc2ccccc2nc1N1CCCCC1)N1CCN(c2ccccc2)CC1,4.92
C=CCNc1nc(C2(C)CC3(CC(COCC(C)C)OC3=O)C(=O)O2)cs1 (stereo not drawn),3.1
O=c1sc2ccccc2n1CCCOc1ccc(Cl)cc1,.
CC(C)(C)c1ccc(NC(=O)NC2CCCc3ccccc32)cc1 (stereo not drawn),.
CCCCn1c(C2CC(=O)N(c3ccccc3)C2)nc2ccccc21 (stereo not drawn),.
COC(=O)c1ccc([C@@H]2Nc3ccccc3[C@@H]3C=CC[C@@H]32)cc1,.
O=C(O)c1ccccc1SCc1cccc(C(F)(F)F)c1,.
O=C1CCC(=O)N1c1ccc(-c2nc3ccccc3c(=O)o2)cc1,.
Cn1cc([N+](=O)[O-])c(C(=O)Nc2ccc(Cl)cc2)n1,.
S=C(NCCn1ccnc1)Nc1ccc(Cl)cc1,.
Clc1ccc(/C=N/Nc2ccc(-c3cnco3)cc2)cc1,.
Cc1ccc2c(c1)CCCN2C(=O)c1scc(S(=O)(=O)c2ccc(Cl)cc2)c1C,.
Cc1csc(NC(=O)Nc2ccc(Cl)cc2Cl)c1,.
SMILES,Dicer processing
COCCCNC(=S)N/N=C/c1ccc(O)cc1O,.
C#CCOC(=O)NC(=O)c1c(-c2c(Cl)cccc2Cl)noc1C,3.2
Cc1cc(C(C)(C)C)c(OC(=O)C(C)C)c(C(C)(C)C)c1,.
O=C(CSc1nc2ccccc2nc1N1CCCCC1)NC1CCCCC1,.
CCOC(=O)C1=C(C)Nc2nnnn2C1c1ccc(OC)c(OC)c1 (stereo not drawn),.
CCc1cc(C)cc(OCC(O)Cn2c(C)[n+](C)c3ccccc32)c1 (stereo not drawn),.
COc1cc(OC)cc(-c2nc3n(n2)C(c2cccc(OC)c2OC)C2=C(CC(C)(C)CC2=O)N3)c1 (stereo not drawn),.
Cc1nc(-c2cccnc2)[nH]c(=O)c1CC1CC1,.
O=C(Nc1ccncc1[N+](=O)[O-])c1cccs1,3.5
O=C(Oc1cc(=O)oc2c1c(=O)n1c3c(cccc23)CC1)c1cccs1,.
CC1(C)Cc2c(sc3ncn4nc(-c5ccncc5)nc4c23)CO1,3.14
CCOC(=O)CSc1nc2sc3c(c2c(=O)n1-c1ccc(OC)cc1)CCC3,.
COCCOC(=O)C1=C(C)NC2=C(C(=O)CCC2)C1c1ccc(Cl)cc1 (stereo not drawn),.
COCc1nc(SCC(=O)OC)c(C#N)cc1C(=O)OC,.
O=S(=O)(c1ccc2c(c1)OCCO2)N1CCN(Cc2ccc3c(c2)OCO3)CC1,.
Cc1cccc(Oc2coc3cc(OC(=O)c4cccnc4)ccc3c2=O)c1,.
O=C1N=C(c2ccccc2)C(C(=O)Nc2ccc(Br)cc2)=C1O,.
CC(=O)Oc1ccc2c(C)cc(=O)oc2c1,.
Cc1c(Cl)cccc1NC(=S)NNC(=O)CC#N,.
COc1ccc2c(c1)c(C(=O)CN(C)C)c(C)n2C,4.7
COc1ccccc1N1CC(=O)NC1=O,.
O=C(N1CCCCC1)N1c2ccccc2CC(N2CCCCC2)c2ccccc21 (stereo not drawn),.
COc1ccc(CN2CCN(Cc3ccc4c(c3)OCO4)CC2)cc1,.
COc1ccc(-c2csc(Nc3ccc(N(C)C)cc3)n2)cc1,.
CC(NS(=O)(=O)c1cccc(C(F)(F)F)c1)C(C)(C)C (stereo not drawn),.
SMILES,Dicer processing
CC(NC(=S)Nc1ccc(Oc2ccc(Cl)cc2)cc1)c1ccccc1 (stereo not drawn),3.9
Cc1ccc2ccc(C(Nc3ccccn3)c3ccccc3F)c(O)c2n1 (stereo not drawn),.
c1ccc(-c2nc3c4c5c(sc4ncn3n2)CCCC5)cc1,.
O=C1CCC([N+](=O)[O-])C(c2cccc(OCc3ccccc3)c2)N1 (stereo not drawn),.
O=C1OC2(CCCC2)OC(=O)C1=Cc1ccoc1,3.5
Cc1c(C)c(C)c(CNC(=S)NN)c(C)c1C,.
COc1ccccc1-c1nnc(SCC(=O)c2ccccc2)o1,.
Cc1sc2ncn(Cc3c(F)cccc3Cl)c(=O)c2c1C,.
Cc1nn(-c2ccccc2)nc1C(=O)c1c(C(C)(C)C)[nH]n(-c2ccccc2)c1=O,.
COc1ccc(Nc2cc(-c3ccccc3)nc3ncnn23)c(OC)c1,3.7
COc1cc(C2c3c(oc4ccccc4c3=O)C(=O)N2c2ccc(C)cn2)ccc1O (stereo not drawn),4.3
CCOc1ccc(S(=O)(=O)N(C(=O)C(C)C)c2ccc3oc(=O)sc3c2)cc1,3.14
COc1cccc2c1OC(c1ccc(F)cc1)N1N=C(c3ccccc3O)CC21 (stereo not drawn),8.55
CC(C)Oc1ccc(C2Nc3ccccc3NC3=C2C(=O)CC(C)(C)C3)cc1 (stereo not drawn),.
CCOC(=O)Cn1c(=O)c(C(=O)NC(=O)OCC)cn(Cc2ccccn2)c1=O,.
Cc1ccc(NC(c2ccccn2)c2ccc3cccnc3c2O)c(C)c1 (stereo not drawn),.
N#CC1=CNc2ccccc2N=C1N,.
COc1ccccc1NC(=O)Nc1nc(-c2ccc(F)c(F)c2)cs1,.
Cc1nc2ccccn2c1-c1ccnc(SCC(=O)c2cccc(C(F)(F)F)c2)n1,.
Clc1cccc(CNCc2ccc3c(c2)OCO3)c1,.
Clc1ccc(N2C=Nc3cc(Cl)c(Cl)cc3C2)cc1Cl,3.13
CC1=C(C(=O)OC2CCCCC2)C(c2ccccc2Br)C2=C(CCCC2=O)N1 (stereo not drawn),.
Cn1c(-c2cccc(Br)c2)cnc1NCc1ccccc1,3.8
C=CCOc1ccc(/C(O)=C2/C(=O)C(=O)N(CCOC)C23C(=O)N(C)c2ccccc23)cc1 (stereo not drawn),.
CCOC(=O)CC(=O)CSc1nc(-c2cccs2)cc(-c2ccc(Cl)cc2)c1C#N,.
SMILES,Dicer processing
COc1cccc(-c2cnc(NCc3cccc(Br)c3)n2C)c1,.
O=C1CC(c2nc3ccccc3[nH]2)CN1c1ccccc1 (stereo not drawn),.
Cn1nccc1NC(=O)CN(CC(=O)O)Cc1ccccc1,.
Cc1cc(C)c(Nc2nnns2)c(C)c1,.
CCOc1ccc(N2C(=O)CC(NC3CCN(c4ccc(S(=O)(=O)CC)cc4)CC3)C2=O)cc1 (stereo not drawn),.
Cc1cc(Cl)ccc1NC(=S)NNC(=O)C(O)(c1ccccc1)c1ccccc1,.
CCN1CCN(c2nc3c(c(=O)n(C)c(=O)n3C)n2Cc2ccc(Cl)cc2)CC1,.
COC(=O)c1cccc(C(=O)Oc2ccc(OC)cc2)n1,.
Cc1ccc(C(=O)CSc2ccc(C(F)(F)F)cn2)cc1,.
Cc1ccc(-c2nnc3c4ccccc4c(C)nn23)cc1S(=O)(=O)N1CCN(c2ccccc2)CC1,.
CC(C)N1CSC(=S)N(C(C)C)C1,.
